The values that follow come from PubChem BioAssay AID651699 (Sanford-Burnham Center for Chemical Genomics, 2012).

The whole screen tested about 360,000 compounds, of which about 2,100 (0.58%) were called active. The list comes from a sample in which actives are over-represented; it also holds similar structures and randomly drawn compounds. A number with no mark means an inactive call. No stated cut-off is given here; in the data, active means inhibition above about 36%; inactive means the rest.

In this assay the target is NEDD8-conjugating enzyme Ubc12 (Homo sapiens) + NEDD8-activating enzyme E1 regulatory subunit (Homo sapiens) (UniProt P61081+Q13564). The experiment in a line: inhibitors of cullin neddylation, primary screen, biochemical, TR-FRET, uHTS, NAE and Ubc12 (AID 651699). The settings on record: at 25 µM, stronger effect = higher value. On the technique in general: Time-resolved FRET reads energy transfer from a long-lived donor to a nearby acceptor.
NEDD8-conjugating enzyme Ubc12 (Homo sapiens) + NEDD8-activating enzyme E1 regulatory subunit (Homo sapiens), sequence (P61081 whole entry, looked up): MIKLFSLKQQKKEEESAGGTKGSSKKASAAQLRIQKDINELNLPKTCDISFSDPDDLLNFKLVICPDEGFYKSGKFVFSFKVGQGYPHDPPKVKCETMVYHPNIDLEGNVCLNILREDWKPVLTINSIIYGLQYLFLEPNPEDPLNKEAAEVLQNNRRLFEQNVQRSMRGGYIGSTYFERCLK
NEDD8-conjugating enzyme Ubc12 (Homo sapiens) + NEDD8-activating enzyme E1 regulatory subunit (Homo sapiens), sequence (Q13564 whole entry, looked up): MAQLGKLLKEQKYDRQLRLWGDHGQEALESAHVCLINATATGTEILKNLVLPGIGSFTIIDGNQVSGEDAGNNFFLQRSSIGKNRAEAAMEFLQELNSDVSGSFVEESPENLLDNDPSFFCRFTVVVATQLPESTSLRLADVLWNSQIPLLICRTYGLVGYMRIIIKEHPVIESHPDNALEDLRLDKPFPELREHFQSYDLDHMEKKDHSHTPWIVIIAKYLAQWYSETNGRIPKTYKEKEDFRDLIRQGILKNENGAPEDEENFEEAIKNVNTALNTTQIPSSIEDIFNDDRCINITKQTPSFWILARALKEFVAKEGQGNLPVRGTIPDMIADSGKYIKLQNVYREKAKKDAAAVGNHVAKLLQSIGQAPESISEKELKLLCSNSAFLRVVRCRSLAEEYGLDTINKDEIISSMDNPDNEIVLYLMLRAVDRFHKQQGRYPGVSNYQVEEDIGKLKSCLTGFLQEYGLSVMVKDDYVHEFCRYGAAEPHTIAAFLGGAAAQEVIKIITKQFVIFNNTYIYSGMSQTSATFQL
The term inhibition denotes the change of the read-out against control, counted positive when it falls. Turning to `CCN1c2nc3c(C)cccn3c(=O)c2CC2(C(=O)N(C)C(=O)N(C)C2=O)C1C` (stereo not given), the inhibition was 41.1% (active).
The result for `COc1ccc(C(=O)C2CCCN(Cc3ccc(C)s3)C2)cc1OC` (stereo not given) reads 0.31%.
The value for `CC1(C)Cc2c(C#N)c(N3CCNCC3)nc(-c3ccco3)c2CS1` was 25.7%; that for `COC(=O)C1=C(c2ccccc2)C[C@@H]2CC[C@H]1N2C(=O)N1CCCCC1` was -6.19%.
`CCCCC(=O)N/N=C/c1c(O)n(CC)c(=S)n(CC)c1=O`: the inhibition is -37%.
The value for `COc1cccc(OC)c1C(=O)NC(=S)N1C[C@H]2C[C@H](C1)c1cccc(=O)n1C2` was -2.07%.
On to `CC(c1ccccc1)(c1ccccc1)c1ccncc1`, for which the inhibition is -5.54%.
Take `COc1ccc2c(c1)[C@]13CCCCC1C(C2)N(C)CC3` (stereo not given in full): the inhibition is -8.52%.
The result for `c1ccc2sc(N3CCNCC3)nc2c1` reads 1.66%.
`CCCCC(=O)N/N=C/c1c(O)n(CCC2=CCCCC2)c(=O)[nH]c1=O`: the inhibition is 52.9% (active).
As to `CCCCCn1c(=O)c(C(=O)NCc2ccccn2)c(O)c2ccccc21`, the inhibition is 4.17%.
For the compound `O=C(CCC(=O)N1C[C@H]2C[C@@H](C1)c1cccc(=O)n1C2)NCc1ccccc1C(F)(F)F`, the inhibition was -4.64%.
The result for `CCC(C)n1c(O)c(/C=N/Nc2nc3c(c(=O)n(C)c(=O)n3C)n2C)c(=O)[nH]c1=S` (stereo not given) reads 40.5% (active).
Take `O=c1[nH]c(=O)n(CCc2ccc(F)cc2)c(O)c1/C=N/N1CCCCC1`: the inhibition is -6.7%.
The value for `CC(=CCOc1ccc2ccc(=O)oc2c1)C1=CC(=O)C(C)(C)O1` was 48.3% (active); that for `COP(=O)(NS(=O)(=O)c1ccccc1)OC` was -0.79%.
The value for `CCN1C(=O)NC(=O)C2(CCCC2)C1=O` was 1.81%; that for `CN1C2C=C(N(C(=O)c3ccc(Cl)cc3)c3ccccc3)CC1CC2` (stereo not given) was 0.6%; that for `O=C(c1cc(S(=O)(=O)N2CCOCC2)ccc1F)N1CCC2(CC1)OCCO2` was 4.52%.
The result for `COC(=O)CN1C(=O)C2(C(C(=O)OC)=C(N)Oc3ccccc32)C2=C1CC(C)(C)CC2=O` (stereo not given) reads 0.61%.
